# Reference: PubChem BioAssay AID493233 (Broad Institute, 2011)
# Results with a measured potency or affinity are listed apart. The source made the active and inactive calls. How the calls were made is not given here.
# Biological target: Protein RecA (Mycobacterium tuberculosis (strain ATCC 25618 / H37Rv)) (UniProt P9WHJ3)
# Assay: RecA inhibition, Mycobacterium tuberculosis, GFP plate reader MOA with DTT, confirmatory (AID 493233)
# Details: GFP-RecA biochemical assay with DTT; series mostly up to 35 µM
# Protein RecA (Mycobacterium tuberculosis (strain ATCC 25618 / H37Rv)), sequence (P9WHJ3 whole entry, looked up): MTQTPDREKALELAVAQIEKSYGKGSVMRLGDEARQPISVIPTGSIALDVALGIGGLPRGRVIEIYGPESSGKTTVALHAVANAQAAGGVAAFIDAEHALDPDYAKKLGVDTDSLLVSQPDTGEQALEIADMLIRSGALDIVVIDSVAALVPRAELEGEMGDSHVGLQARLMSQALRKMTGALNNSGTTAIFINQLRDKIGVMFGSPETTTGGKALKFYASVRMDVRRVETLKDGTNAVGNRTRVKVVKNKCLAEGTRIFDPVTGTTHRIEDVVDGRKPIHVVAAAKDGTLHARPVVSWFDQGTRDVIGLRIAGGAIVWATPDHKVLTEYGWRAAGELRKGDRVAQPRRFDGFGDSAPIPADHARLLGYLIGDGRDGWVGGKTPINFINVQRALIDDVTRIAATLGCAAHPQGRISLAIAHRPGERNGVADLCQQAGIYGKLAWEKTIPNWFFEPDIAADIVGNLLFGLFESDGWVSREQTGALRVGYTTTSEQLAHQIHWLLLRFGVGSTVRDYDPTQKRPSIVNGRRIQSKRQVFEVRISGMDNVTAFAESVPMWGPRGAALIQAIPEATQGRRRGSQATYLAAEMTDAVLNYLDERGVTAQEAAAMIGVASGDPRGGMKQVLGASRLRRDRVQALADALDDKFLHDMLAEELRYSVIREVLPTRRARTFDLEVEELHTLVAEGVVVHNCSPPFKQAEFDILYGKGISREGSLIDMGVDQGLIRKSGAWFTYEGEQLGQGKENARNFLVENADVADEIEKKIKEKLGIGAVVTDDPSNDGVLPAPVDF
row,SMILES,outcome
1,Nc1cn(-c2ccccc2)nc1-c1ccc(F)cc1,inactive
2,C/C(=N\NC(=O)c1ccncc1)c1cc2ccccc2oc1=O,inactive
